Laboratory results reported in PubChem BioAssay (EPA / NIEHS).
The source made the active and inactive calls. How the source made its calls, unless noted: active means hit-call score of the fitted dose curve at least 0.9, where 1 is the maximum; inactive means score below 0.9.

How the values were obtained:
[1] = read-out: Protein phosphatase 2A (PPP2R4), PTPA (gene 5524); test: LTEA_HepaRG_PPP2R4: Life Technologies and Expression Analysis (LTEA) Assay for Protein phosphatase 2A (PPP2R4) using HepaRG (AID 2283522); details: mRNA level, 48 h; actives raise or lower the signal
Procedure, shortened: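 HepaRG, 48 h exposure, 8-pt half-log series from 100 uM, 0.5% DMSO vehicle, duplicates. Readout: PPP2R4 mRNA, Fluidigm qRT-PCR, housekeeping-normalized. Bidirectional curve fit vs DMSO baseline.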

[2] = read-out: Phosphatase and tensin (PTEN), PTEN (gene 5728); test: LTEA_HepaRG_PTEN: Life Technologies and Expression Analysis (LTEA) Assay for Phosphatase and tensin (PTEN) using HepaRG (AID 2283523); details: mRNA level, 48 h; actives raise or lower the signal
Procedure, shortened: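 HepaRG, 48 h exposure, 8-pt half-log series from 100 uM top, 0.5% DMSO vehicle, duplicates. Readout: Fluidigm qRT-PCR of PTEN transcript; housekeeping normalization (ACTB, GAPDH, POLR2A). Gain or loss fitted relative to DMSO baseline.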

[3] = read-out: solute carrier (SLC22A1), SLC22A1 (gene 6580); test: LTEA_HepaRG_SLC22A1: Life Technologies and Expression Analysis (LTEA) Assay for solute carrier (SLC22A1) using HepaRG (AID 2283524); details: mRNA level, 48 h; actives raise or lower the signal
Procedure, shortened: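 qRT-PCR readout (TaqMan, Fluidigm arrays) of SLC22A1 transcript, normalized to three housekeeping genes; bidirectional curve fit relative to 0.5% DMSO vehicle. Differentiated human HepaRG cells, 48 h chemical exposure, top concentration 100 uM, half-log steps, eight points.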

[4] = read-out: Pyruvate Dehydrogenase Kinase 4 (PDK4), PDK4 (gene 5166); test: LTEA_HepaRG_PDK4: Life Technologies and Expression Analysis (LTEA) Assay for Pyruvate Dehydrogenase Kinase 4 (PDK4) using HepaRG (AID 2283525); details: mRNA level, 48 h; actives raise or lower the signal
Procedure, shortened: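 HepaRG (human liver line), 48 h chemical exposure, 8-pt half-log CRC top 100 uM, 0.5% DMSO vehicle, duplicates. Readout: TaqMan qRT-PCR of PDK4 mRNA, housekeeping-normalized; gain/loss fit relative to DMSO baseline.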

[5] = read-out: NAD(P)H dehydrogenase [quinone] 1 (NQO1), NQO1 (gene 1728); test: LTEA_HepaRG_NQO1: Life Technologies and Expression Analysis (LTEA) Assay for NAD(P)H dehydrogenase [quinone] 1 (NQO1) using HepaRG (AID 2283526); details: mRNA level, 48 h; actives raise or lower the signal
Procedure, shortened: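 qRT-PCR read-out (Fluidigm TaqMan), normalized to three housekeeping genes, after 48 h chemical exposure of HepaRG cells. Concentrations: eight points, top 100 uM, half-log steps, 0.5% DMSO vehicle. Gain or loss of signal fitted relative to DMSO.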

[6] = read-out: succinate dehydrogenase complex iron sulfur subunit B (SDHB), SDHB (gene 6390); test: LTEA_HepaRG_SDHB: Life Technologies and Expression Analysis (LTEA) Assay for succinate dehydrogenase complex iron sulfur subunit B (SDHB) using HepaRG (AID 2283528); details: mRNA level, 48 h; actives raise or lower the signal
Procedure, shortened: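 Readout is SDHB transcript level by qRT-PCR, normalised to three housekeeping genes and fitted bidirectionally against 0.5% DMSO vehicle. Human HepaRG cells were treated for 48 h at up to 100 uM.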

[7] = read-out: Signal transducer and activator of transcription 3 (Homo sapiens) (UniProt P40763); test: LTEA_HepaRG_STAT3: Life Technologies and Expression Analysis (LTEA) Assay for Signal transducer and activator of transcription (STAT3) using HepaRG (AID 2283529); details: mRNA level, 48 h; actives raise or lower the signal
Procedure, shortened: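 HepaRG, 48 h exposure, 8-pt half-log series (top 100 uM), 0.5% DMSO vehicle, duplicates. Readout: STAT3 transcript by Fluidigm qRT-PCR, housekeeping-normalized; bidirectional fit vs DMSO baseline.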

[8] = read-out: solute carrier (SLCO1B1), SLCO1B1 (gene 10599); test: LTEA_HepaRG_SLCO1B1: Life Technologies and Expression Analysis (LTEA) Assay for solute carrier (SLCO1B1) using HepaRG (AID 2283530); details: mRNA level, 48 h; actives raise or lower the signal
Procedure, shortened: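 Differentiated human HepaRG cells were exposed for 48 h in serum-free induction medium to eight half-log concentrations, top 100 uM, in 0.5% DMSO. SLCO1B1 mRNA was measured by qRT-PCR, normalized to ACTB, GAPDH and POLR2A, and fitted bidirectionally against DMSO.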

[9] = read-out: sulfotransferase 2A1 (SULT2A1), SULT2A1 (gene 6822); test: LTEA_HepaRG_SULT2A1: Life Technologies and Expression Analysis (LTEA) Assay for sulfotransferase 2A1 (SULT2A1) using HepaRG (AID 2283531); details: mRNA level, 48 h; actives raise or lower the signal
Procedure, shortened: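 HepaRG human liver cells, 48 h exposure in serum-free induction medium to 8 half-log concentrations topping at 100 µM (0.5% DMSO), duplicate wells. SULT2A1 mRNA measured by TaqMan qRT-PCR, normalized to ACTB/GAPDH/POLR2A; bidirectional fit against DMSO.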

[10] = read-out: Transforming Growth Factor (TGFA), TGFA (gene 7039); test: LTEA_HepaRG_TGFA: Life Technologies and Expression Analysis (LTEA) Assay for Transforming Growth Factor (TGFA) using HepaRG (AID 2283532); details: mRNA level, 48 h; actives raise or lower the signal
Procedure, shortened: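 qRT-PCR read-out of TGFA transcript, normalized to three housekeeping genes, fitted bidirectionally against 0.5% DMSO baseline. Human HepaRG cultures received chemicals for 48 h at eight half-log concentrations, top 100 uM.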

[11] = read-out: Transforming Growth Factor (TGFB1), TGFB1 (gene 7040); test: LTEA_HepaRG_TGFB1: Life Technologies and Expression Analysis (LTEA) Assay for Transforming Growth Factor (TGFB1) Transporter using HepaRG (AID 2283533); details: mRNA level, 48 h; actives raise or lower the signal
Procedure, shortened: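 Differentiated HepaRG cells exposed 48 hr in serum-free induction medium to eight half-log concentrations up to 100 uM (0.5% DMSO), duplicate; TGFB1 mRNA by TaqMan qRT-PCR normalised to ACTB, GAPDH, POLR2A; bidirectional fit against DMSO.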

[12] = read-out: Tumor necrosis factor receptor 1 (TNFRSF1A), TNFRSF1A (gene 7132); test: LTEA_HepaRG_TNFRSF1A: Life Technologies and Expression Analysis (LTEA) Assay for Tumor necrosis factor receptor 1 (TNFRSF1A) using HepaRG (AID 2283535); details: mRNA level, 48 h; actives raise or lower the signal
Procedure, shortened: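 Differentiated HepaRG cells in serum-free induction medium, exposed 48 h in duplicate to 8 half-log concentrations up to 100 uM in 0.5% DMSO. TNFRSF1A mRNA by Fluidigm TaqMan qRT-PCR, normalized to ACTB, GAPDH, POLR2A; bidirectional fit.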

[13] = read-out: Cellular tumor antigen p53 (Homo sapiens) (UniProt P04637); test: LTEA_HepaRG_TP53: Life Technologies and Expression Analysis (LTEA) Assay for Tumor Protein P53 (TP53) using HepaRG (AID 2283537); details: mRNA level, 48 h; actives raise or lower the signal
Procedure, shortened: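 Read-out is TP53 transcript level by microfluidic qRT-PCR, normalised to three housekeeping genes and fitted bidirectionally against DMSO. Human HepaRG cells received compounds for 48 h, highest concentration 100 uM.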

[14] = read-out: UDP glucuronosyltransferase (UGT1A1), UGT1A1 (gene 54658); test: LTEA_HepaRG_UGT1A1: Life Technologies and Expression Analysis (LTEA) Assay for UDP glucuronosyltransferase (UGT1A1) using HepaRG (AID 2283538); details: mRNA level, 48 h; actives raise or lower the signal
Procedure, shortened: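 HepaRG, 48 h chemical exposure (top 100 uM, half-log 8-pt, 0.5% DMSO vehicle), duplicate wells; qRT-PCR (TaqMan, Fluidigm array) for UGT1A1 mRNA, housekeeping-normalized; bidirectional curve fit vs DMSO baseline.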

[15] = read-out: UDP glucuronosyltransferase (UGT1A6), UGT1A6 (gene 54578); test: LTEA_HepaRG_UGT1A6: Life Technologies and Expression Analysis (LTEA) Assay for UDP glucuronosyltransferase (UGT1A6) using HepaRG (AID 2283539); details: mRNA level, 48 h; actives raise or lower the signal
Procedure, shortened: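 Differentiated HepaRG cells, ~100,000/well, were exposed for 48 h in serum-free induction medium with 0.5% DMSO to 8-point half-log series topping at 100 uM, in duplicate. mRNA measured by Fluidigm TaqMan qRT-PCR, normalized to ACTB, GAPDH and POLR2A.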

[16] = read-out: X-box binding protein 1 (XBP1), XBP1 (gene 7494); test: LTEA_HepaRG_XBP1: Life Technologies and Expression Analysis (LTEA) Assay for X-box binding protein 1 (XBP1) using HepaRG (AID 2283540); details: mRNA level, 48 h; actives raise or lower the signal
Procedure, shortened: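 Differentiated human HepaRG cells in serum-free induction medium exposed 48 h in duplicate to eight half-log concentrations up to 100 uM in 0.5% DMSO. XBP1 mRNA measured by Fluidigm TaqMan qRT-PCR, normalized to ACTB, GAPDH, POLR2A; bidirectional fitting against DMSO.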

[17] = LTEA_HepaRG_LDH_cytotoxicity: Cytotoxicity Assessment in the Life Technologies and Expression Analysis (LTEA) Assay (AID 2283563; active means hit-call score of the fitted dose curve at least 0.9, where 1 is the maximum;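 on AC50: LDH activity released into spent culture medium as a marker of cell death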)
Procedure, shortened: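 Differentiated HepaRG cells in serum-free induction medium, exposed 48 h in duplicate to 8 half-log concentrations up to 100 uM in 0.5% DMSO. Cytotoxicity from LDH measured in spent medium, fit relative to DMSO.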

[18] = read-out: TIMP1, TIMP1 (gene 7076); test: LTEA_HepaRG_TIMP1: Life Technologies and Expression Analysis (LTEA) Assay for TIMP1 using HepaRG (AID 2283534); details: mRNA level, 48 h; actives raise or lower the signal;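 on outcome: TaqMan qRT-PCR signal normalized to ACTB GAPDH and POLR2A housekeeping genes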
Procedure, shortened: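 Differentiated HepaRG cells exposed 48 h in serum-free induction medium, duplicates, eight half-log concentrations from 100 uM in 0.5% DMSO. TIMP1 mRNA by qRT-PCR normalized to ACTB, GAPDH, POLR2A; bidirectional fitting against DMSO.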

Chain of Signal transducer and activator of transcription 3 (Homo sapiens) (P40763 whole entry, looked up): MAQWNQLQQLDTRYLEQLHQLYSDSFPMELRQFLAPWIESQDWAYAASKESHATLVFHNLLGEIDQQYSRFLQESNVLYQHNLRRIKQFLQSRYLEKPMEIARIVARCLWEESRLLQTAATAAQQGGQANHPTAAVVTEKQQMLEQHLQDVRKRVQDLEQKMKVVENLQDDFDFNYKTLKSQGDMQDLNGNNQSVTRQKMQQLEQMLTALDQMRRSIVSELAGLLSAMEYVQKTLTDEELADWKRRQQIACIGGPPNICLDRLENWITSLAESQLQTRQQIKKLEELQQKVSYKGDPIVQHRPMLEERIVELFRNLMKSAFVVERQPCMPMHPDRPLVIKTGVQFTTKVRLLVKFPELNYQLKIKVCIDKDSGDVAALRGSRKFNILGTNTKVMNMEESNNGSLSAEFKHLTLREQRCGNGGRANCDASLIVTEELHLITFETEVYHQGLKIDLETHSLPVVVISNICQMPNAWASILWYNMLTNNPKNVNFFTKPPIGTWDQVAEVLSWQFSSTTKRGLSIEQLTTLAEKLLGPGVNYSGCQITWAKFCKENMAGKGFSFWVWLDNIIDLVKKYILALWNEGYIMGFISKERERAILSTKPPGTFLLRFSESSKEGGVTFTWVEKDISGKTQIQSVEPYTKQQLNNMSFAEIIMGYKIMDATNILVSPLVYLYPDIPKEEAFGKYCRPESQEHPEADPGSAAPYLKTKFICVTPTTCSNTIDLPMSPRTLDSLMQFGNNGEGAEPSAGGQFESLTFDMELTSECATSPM
Chain of Cellular tumor antigen p53 (Homo sapiens) (P04637 whole entry, looked up): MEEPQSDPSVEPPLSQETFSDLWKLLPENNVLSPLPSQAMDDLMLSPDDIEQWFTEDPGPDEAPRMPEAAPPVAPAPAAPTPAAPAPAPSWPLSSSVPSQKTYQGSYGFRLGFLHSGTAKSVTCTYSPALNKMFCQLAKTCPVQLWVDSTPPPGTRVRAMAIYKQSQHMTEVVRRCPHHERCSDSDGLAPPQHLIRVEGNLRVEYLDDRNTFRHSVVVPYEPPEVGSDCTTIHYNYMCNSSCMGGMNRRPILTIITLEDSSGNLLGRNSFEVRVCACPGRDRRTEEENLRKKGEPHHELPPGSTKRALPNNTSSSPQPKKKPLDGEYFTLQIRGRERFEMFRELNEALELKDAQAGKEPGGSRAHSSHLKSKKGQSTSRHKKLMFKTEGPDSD

SMILES: O=C(Nc1ccc(Cl)cc1)Nc1ccc(Cl)c(Cl)c1
- AC50 [1]: 21.3 µM (active)
- AC50 [2]: 22.2 µM (active)
- AC50 [3]: 17.4 µM (active)
- AC50 [4]: 27 µM (active)
- AC50 [5]: 17.8 µM (active)
- AC50 [6]: 13.2 µM (active)
- AC50 [7]: 14.2 µM (active)
- AC50 [8]: 18.7 µM (active)
- AC50 [9]: 22.7 µM (active)
- AC50 [10]: 25.5 µM (active)
- AC50 [11]: 24.4 µM (active)
- AC50 [12]: 13.1 µM (active)
- AC50 [13]: 12.4 µM (active)
- AC50 [14]: 14.9 µM (active)
- AC50 [15]: 13.5 µM (active)
- AC50 [16]: 17.2 µM (active)
- AC50 [17]: 24.9 µM (active)

SMILES: CC(C)(C)c1cc(/C=C2\SC(N)=NC2=O)cc(C(C)(C)C)c1O
- AC50 [1]: 96.5 µM (active)
- AC50 [2]: 18.4 µM (active)
- AC50 [3]: 25.3 µM (active)
- AC50 [4]: 12.4 µM (active)
- AC50 [5]: 15.8 µM (active)
- outcome [6]: inactive
- outcome [7]: inactive
- AC50 [8]: 24.9 µM (active)
- AC50 [9]: 93.6 µM (active)
- AC50 [10]: 22.6 µM (active)
- AC50 [11]: 4.43 µM (active)
- AC50 [18]: 33.8 µM (active)
- AC50 [12]: 15.8 µM (active)
- outcome [13]: inactive
- AC50 [15]: 22.1 µM (active)
- outcome [16]: inactive
- AC50 [17]: 37.3 µM (active)

SMILES: COc1cccc([C@H](O)C2CCN(CCc3ccc(F)cc3)CC2)c1OC
- outcome [1]: inactive
- outcome [2]: inactive
- outcome [3]: inactive
- outcome [4]: inactive
- outcome [5]: inactive
- outcome [6]: inactive
- outcome [7]: inactive
- outcome [8]: inactive
- outcome [9]: inactive
- outcome [10]: inactive
- outcome [18]: inactive
- outcome [12]: inactive
- outcome [13]: inactive
- outcome [14]: inactive
- outcome [15]: inactive
- outcome [16]: inactive
- outcome [17]: inactive

SMILES: CCCCCCCCCCCC[N+](C)(C)C
- outcome [1]: inactive
- outcome [2]: inactive
- AC50 [3]: 91 µM (active)
- AC50 [4]: 75.6 µM (active)
- outcome [5]: inactive
- outcome [6]: inactive
- outcome [7]: inactive
- AC50 [8]: 88.1 µM (active)
- AC50 [9]: 93.5 µM (active)
- AC50 [10]: 77 µM (active)
- AC50 [11]: 50 µM (active)
- AC50 [18]: 83.4 µM (active)
- outcome [12]: inactive
- AC50 [13]: 81.9 µM (active)
- AC50 [15]: 89.9 µM (active)
- outcome [16]: inactive
- AC50 [17]: 90.4 µM (active)

SMILES: Cc1cc(F)ccc1-c1cc(N2CC[C@@H](O)[C@H]2CO)ncc1N(C)C(=O)C(C)(C)c1cc(C(F)(F)F)cc(C(F)(F)F)c1
- AC50 [1]: 21.5 µM (active)
- AC50 [2]: 66.4 µM (active)
- AC50 [3]: 20.7 µM (active)
- outcome [4]: inactive
- AC50 [5]: 79.8 µM (active)
- AC50 [6]: 75.1 µM (active)
- outcome [7]: inactive
- AC50 [8]: 12.9 µM (active)
- AC50 [9]: 24.7 µM (active)
- AC50 [10]: 23.6 µM (active)
- outcome [12]: inactive
- AC50 [13]: 19.9 µM (active)
- AC50 [14]: 23 µM (active)
- outcome [15]: inactive
- outcome [16]: inactive
- AC50 [17]: 30.9 µM (active)
